# Test results taken from PubChem BioAssay (NCI).
# Compounds without any hit were thinned out: in the full panel of roughly 83,000, 20% have a hit.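 96-well plates, one dose, 48 hours. Percent growth reported; active if below 10.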 A number with no mark means an inactive call. Calls of active or inactive are those of the source.
# Legend:
# Assay in all cases: NCI-60 one-dose screen, 48 h (100 = growth as untreated, 0 = no growth, -100 = all killed)
# Settings in all cases: 10 µM unless noted
# [1] = tested on: SK-MEL-2 melanoma
# [2] = tested on: EKVX NSCLC
# [3] = tested on: SN12C renal
# [4] = tested on: UO-31 renal
# [5] = tested on: TK-10 renal
# [6] = tested on: A498 renal
# [7] = tested on: CCRF-CEM leukemia
# [8] = tested on: MOLT-4 leukemia
Compound,growth [1],growth [2],growth [3],growth [4],growth [5],growth [6],growth [7],growth [8]
O=C(Nc1cccc([N+](=O)[O-])c1)Nc1cccc([N+](=O)[O-])c1,53.9%,50.4%,70.3%,46.6%,39%,33.1%,15.5%,9.18% (active)
Nc1nc(-c2cc3c(cc2Cl)NC(=O)/C3=C/c2ccc(Cl)cc2)cs1,36.6%,35.3%,48.8%,54.3%,82.3%,74.8%,19%,15.5%
C#C[C@@]1(O)[C@@H](CO)O[C@@H](n2cc(Br)c3c(Cl)ccnc32)[C@@H]1O,68.7%,58.7%,23.7%,45.2%,63.3%,-20% (active),12.8%,1.9% (active)
CCOC(=O)c1noc2c1CCc1c-2cn(Cc2ccc(OC)cc2)c1-c1cc(OC)c(OC)c(OC)c1,35.4%,48.6%,44.7%,30.9%,68.8%,56.2%,15%,18.5%
CC(C)(C)C(=O)Nc1nc2c(s1)CCc1ccn(S(=O)(=O)c3ccccc3)c1-2,81.8%,87.7%,112%,62.7%,82.1%,101%,92.9%,70.8%
COc1ccc(Cl)cc1NC(=O)c1cc2c([nH]1)-c1nc(NC(=O)C(C)C)sc1CC2,84.6%,82.1%,99.2%,51.9%,85.8%,112%,93.4%,86%
O[C@@H]1CCO[C@H](c2ccc3ccccc3c2)C1,96%,102%,101%,93.4%,93.9%,73.3%,103%,99.1%
CC(/C=C/C=C(\C)[C@H](O)[C@H](C)C(=O)O[C@H]1C[C@H](C)C=C2C=C[C@@]3(C)O[C@@H](O)CC(=O)[C@]3(C)[C@H]21)=C\C=C\C(=O)O,-46.9% (active),-0.933% (active),3.38% (active),18.8%,15.5%,-38.9% (active),8.62% (active),1.42% (active)
CCc1c(C)c2cc3nc(NCc4ccccc4)oc3c(C)c2oc1=O,83.6%,77.1%,73.5%,80.1%,77.6%,49.2%,79.6%,71.9%
Cc1nccc2c3ccc(OCc4cn(-c5ccc(Br)cc5)nn4)cc3n(CCCc3ccccc3)c12,107%,68.9%,66.9%,-73.5% (active),34.1%,110%,15%,41.2%
COc1ccc2c(c1)OC(N)=C(C#N)C2c1ccc(F)cc1 (stereo not drawn),18.5%,44.8%,43.8%,41.8%,69.5%,-3.77% (active),12.6%,28.3%
CCc1c(C)c2cc3c(c(C)c2oc1=O)OCC(=O)N3,77.5%,35.9%,72.9%,37.3%,15.1%,43.6%,84.3%,80.7%
CCN(CC)CCNc1ccc([N+](=O)[O-])c2sc3cc(Cl)ccc3c(=O)c12,82.1%,78.9%,-19.3% (active),-79.5% (active),66.9%,73.5%,12.9%,29%
COc1ccc(Cl)cc1NC(=O)c1cc2c(n1C)-c1nc(NC(=O)C(C)C)sc1CC2,64.6%,91.3%,94.5%,76.7%,92%,93.2%,84.4%,80.2%
COc1cc(Cn2cc3c(c2)-c2onc(CO)c2CC3)cc(OC)c1OC,90.2%,90.3%,94.3%,68.4%,96.4%,97.5%,91.3%,95.8%
COc1ccc2c(-c3ccc(F)cc3)c(C#N)c(=NC(C)=O)oc2c1,26.5%,62.8%,56.9%,50.4%,78.1%,18.1%,13.1%,29.6%

Compound,growth [1],growth [2],growth [3],growth [4],growth [5],growth [6],growth [7],growth [8]
[2H]c1nc(Nc2ncc(F)c(-c3cc(F)c4nc(C)n(C(C)C)c4c3)n2)c([2H])c([2H])c1CN1CCN(CC)CC1,70.5%,55%,47.8%,23.1%,35.1%,44.2%,27.2%,15.4%
C=C1C(=O)O[C@H]2[C@H]1CC/C(C(=O)NCCOCCOCC(=O)Nc1ccc(OC)c(C(N)=O)c1O)=C\CC[C@@]1(C)O[C@@H]21,82.1%,95.7%,94.3%,87.3%,76.1%,105%,64.6%,66.2%
COc1ccc(/C=C2/C(=O)Nc3cc(Cl)c(-c4csc(N)n4)cc32)cc1,35%,46.5%,59.6%,55.6%,84.4%,25.1%,31.7%,28.2%
O=c1cc(Cl)[nH]c(=O)[nH]1,91.8%,104%,107%,96.4%,98.1%,100%,111%,88.5%
Cc1ccc(NC(=O)CN2CCOCC2)cc1Cl,95.1%,93.2%,93.1%,90.4%,95.6%,61.3%,78.9%,90.2%
CCOC(=O)c1noc2c1CCc1cn(Cc3cc(OC)cc(OC)c3)cc1-2,92.1%,98.1%,107%,84%,81.7%,107%,102%,79.5%
C=C1C(=O)O[C@H]2[C@H]1CC/C(COC(=O)OC/C1=C/CC[C@@]3(C)O[C@H]3[C@H]3OC(=O)[C@@H](CN(C)C)[C@@H]3CC1)=C\CC[C@@]1(C)O[C@@H]21,27.4%,48.8%,10.7%,-16.2% (active),-42.7% (active),58.5%,-13.3% (active),-30.9% (active)
Nc1ncnc2c1c(C(F)(F)F)cn2[C@@H]1O[C@H](CO)[C@@H](O)[C@H]1O,-42.6% (active),3.57% (active),15.7%,2.15% (active),4.15% (active),-43.2% (active),5.79% (active),0.0629% (active)
CC(C)(c1ccc(OCC(O)CNCc2ccco2)cc1)c1ccc(OCC(O)CNCc2ccco2)cc1 (stereo not drawn),94.4%,92.1%,87.6%,66.3%,93.1%,68.9%,72.9%,67.1%
COc1cc(-c2nc(N)n(CC(=O)Nc3ccc(/C(C)=N\O)cc3)n2)cc(OC)c1OC,92.1%,106%,96%,79.5%,90.9%,89.8%,84.5%,91.6%
Cc1cccc(Cc2cnc(NC(=O)CCc3ccc(C)o3)s2)c1,30.6%,43.8%,31.1%,34%,63.6%,-11.7% (active),5.94% (active),8.52% (active)
COc1cc(NC(=O)C#Cc2ccccc2)c(OC)cc1Cl,60.4%,62.7%,26.4%,40.4%,111%,100%,11.1%,22.4%
CC(=O)n1cc(/C=C2\N=C(c3ccc(Cl)cc3)N(c3ccc(S(=O)(=O)Nc4nccs4)cc3)C2=O)c2ccccc21,89.2%,85.7%,74.3%,70.4%,117%,74.9%,47.8%,51.1%
O=C(O)c1cccc(S(=O)(=O)c2ccccc2)c1,104%,92.6%,102%,96.1%,93.2%,98.5%,103%,99.6%
N#Cc1c(N)nc(Cl)c(C#N)c1C(=O)c1ccccc1,19.4%,87.8%,35.7%,32.4%,48.6%,108%,10.2%,19.7%
